{"source": "the supplement of paper PMC13380429"}
{"test_system": "Vero E6 infected with SARS-CoV-2", "assay": "morphology score (similarity to uninfected cells); higher = more like uninfected cells", "conditions": "24 h"}
{"smiles": "CC(=O)c1ccc2c(c1)N(CCCN1CCN(CCO)CC1)c1ccccc1S2", "note": "[acetophenazine] (10 µM)", "morphology score": 0.201}
{"smiles": "Cc1nc2c(OCc3ccccc3)cccn2c1CC#N", "note": "(10 µM)", "morphology score": 0.0125}
{"smiles": "Nc1nc(=O)n([C@H]2C[C@H](O)[C@@H](CO)O2)cc1Cl", "note": "[cytochlor] (10 µM)", "morphology score": 0.156}
{"smiles": "CCCCCC(O)CCCC(=O)O", "note": "(stereo unspecified) (10 µM)", "morphology score": 0.00301}
{"smiles": "CC[C@H](C)C[C@H](C)CCCCCCCCC(=O)N[C@H]1C[C@@H](O)[C@@H](NCCN)NC(=O)[C@@H]2[C@@H](O)CCN2C(=O)[C@H]([C@H](O)CCN)NC(=O)[C@H]([C@H](O)[C@@H](O)c2ccc(O)cc2)NC(=O)[C@@H]2C[C@@H](O)CN2C(=O)[C@H]([C@@H](C)O)NC1=O", "note": "[caspofungin] (10 µM)", "morphology score": -0.0128}
{"smiles": "CCc1c2c(nc3ccc(O)cc13)-c1cc3c(c(=O)n1C2)COC(=O)[C@]3(O)CC", "note": "(0.833333 µM)", "morphology score": -0.131}
{"smiles": "O=S(=O)(c1cccc2c(O)nccc12)N1CCCNCC1", "note": "[hydroxyfasudil] (10 µM)", "morphology score": 0.355}
{"smiles": "C=CC(=O)Nc1cccc(Nc2nc(Nc3ccc(Oc4ccnc(C(=O)NC)c4)cc3)ncc2F)c1", "note": "(0.833333 µM)", "morphology score": 0.147}
{"smiles": "CN1CCc2c(c3ccccc3n2Cc2ccccc2)C1", "note": "[mebhydrolin] (10 µM)", "morphology score": 0.242}
{"smiles": "OC[C@H]1O[C@@H](Oc2cc(O)cc(/C=C/c3ccc(O)cc3)c2)[C@H](O)[C@@H](O)[C@@H]1O", "note": "[polydatin] (10 µM)", "morphology score": 0.0104}
{"smiles": "CC/C(=C(/CC)c1ccc(O)cc1)c1ccc(O)cc1", "note": "[diethylstilbestrol] (10 µM)", "morphology score": -0.0992}
